Hits are enriched below; roughly 11% of the tested compounds scored in any of these assays.
HEK cytotox: HEK 293 cell cytotoxicity; HEK 293 viability, ATP luminescence (CellTiter-Glo), 48-72 h; Potency, µM (series often up to 115 µM), for inactives: top-dose activity change, negative = cytotoxicity, most hits filed as inhibitors; 6.6% of 94,000 active; AID 1345083; also: nearly all actives have a fitted effect of over 60% in size
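HEK 293 seeded at 250 cells/well receive compound via pintool. After 48 or 72 hr at 37 degree Celsius, 5% CO2 and 95% humidity, CellTiter-Glo is dispensed and luminescence read following 10 min at room temperature.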
hNpr1 antagonist: antagonists of human natriuretic peptide receptor Npr1 | P16066 | AID 1347048 | 1.6% of 76,000 active | Potency, µM (highest dose often 46.3 µM), inactives show at the highest dose activity change, negative = inhibition, usual class: inhibitors | HEK293 hNpr1 GloSensor cGMP, ANP-stimulated luminescence; calls by dose curve; also: nearly all actives have a fitted effect of over 60% in size
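Compound pre-incubated 30 min at room temperature on GloSensor-loaded HEK293 cells stably carrying hNpr1 and the pGS-40F cGMP biosensor. Stimulation uses hNppA at 0.1 nM final; luminescence is taken at baseline and 20 min post-agonist.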
NIH3T3 tox: kills NIH 3T3 cells | NIH 3T3 viability, CellTiter-Glo ATP luminescence, 48-72 h | Potency, µM (top dose mostly 96.7 µM), without a hit: at the highest dose activity change, negative = cytotoxicity, actives largely listed as inhibitors | 4.3% of 94,000 active; also: nearly all actives have a fitted effect of over 55% in size
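First NIH 3T3 cells are plated at 400 cells/well; next compound is pinned in; then plates incubate 48 or 72 hr at 37 °C; finally CellTiter-Glo is added and luminescence read after 10 min.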
FLuc inh: Photinus pyralis luciferase inhibition. Potency, µM (titrated, usually from 115 µM), hits mostly inhibitors. purified P. pyralis luciferase, luminescence, biochemical. P08659. AID 1347043. 2.5% of 76,000 active; also: nearly all actives have a fitted effect of over 65% in size
Target sequence (P08659 whole entry, looked up): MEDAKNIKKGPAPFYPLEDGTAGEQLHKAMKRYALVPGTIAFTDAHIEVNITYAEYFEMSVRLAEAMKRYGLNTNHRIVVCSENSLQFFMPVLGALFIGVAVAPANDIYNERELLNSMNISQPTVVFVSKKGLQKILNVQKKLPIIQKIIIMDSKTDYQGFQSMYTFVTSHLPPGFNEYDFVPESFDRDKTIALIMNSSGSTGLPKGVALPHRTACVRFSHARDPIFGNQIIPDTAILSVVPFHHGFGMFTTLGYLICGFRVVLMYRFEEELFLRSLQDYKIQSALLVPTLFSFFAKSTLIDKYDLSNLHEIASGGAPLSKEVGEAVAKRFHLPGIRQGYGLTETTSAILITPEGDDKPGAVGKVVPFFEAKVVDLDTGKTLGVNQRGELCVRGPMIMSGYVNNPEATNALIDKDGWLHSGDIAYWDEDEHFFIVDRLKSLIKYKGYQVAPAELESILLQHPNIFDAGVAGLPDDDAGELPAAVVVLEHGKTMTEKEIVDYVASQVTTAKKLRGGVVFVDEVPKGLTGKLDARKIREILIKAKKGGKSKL
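Luminescence read by CCD imaging after purified firefly luciferase (10nM final) was added to substrate buffer holding 10uM D-luciferin and 10uM ATP, pH 7.5, pre-dosed with compound.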
An asterisk follows results filed as active; i = inactive; ? = inconclusive; · = no result given; [ ] = remark or other dose. Unless noted, calls follow the shape of the dose curve; as a rule, active = well fitted curve in the direction sought with a large enough effect; inconclusive = small, poorly fitted or top-dose-only effect, or another doubt; inactive = no such curve, though single readings can be large; an effect the other way counts as inactive or inconclusive. % is scaled to controls: 0 for no effect and ±100 for the full control effect; potency is read from the fitted curve at half-maximal effect.

SMILES	HEK cytotox	hNpr1 antagonist	NIH3T3 tox	FLuc inh
Cc1noc(C)c1-c1cc2cc(CN(C)C)oc2c(NCCOc2ccccc2)n1	?	-21.1%[70.6 µM]	79.4µM*	i
CCOC(=O)c1ccc(NC(=O)c2ccc3c(c2)N(C)C2CCCCN2C3=O)cc1 (stereo not drawn)	35.5µM*	0.0%	?	i
C[C@@H](NC(=O)c1cccn1C)c1onc(-c2ccccc2)c1C(=O)O	i	-1.3%[70.6 µM]	-0.4%[174 µM]	i
O=C(c1ccc(F)c(F)c1)N1CCN(c2cc(-c3ccc(Cl)cc3)[nH]n2)CC1	?	?	35.5µM*	i
Cc1ccccc1Nc1cnc2ccc(-c3cccc(CO)c3)nn12	79.4µM*	-2.6%[70.6 µM]	?	i
Cn1cc(CN2C[C@H](C(=O)Nc3cccnc3)C[C@H]2c2cccc(C(F)(F)F)c2)cn1	?	-1.4%[70.6 µM]	?	i
COc1ccc(OC)c(CN2CCC3(CC2)OC(=O)N(Cc2ccc(O)cc2)C3(C)c2ccccc2)c1 (stereo not drawn)	?	?	?	i
O=C(Cc1c[nH]c2ncc(-c3cccnc3)cc12)Nc1ccccc1	?	-1.1%[70.6 µM]	25.1µM*	i
COc1ccc(C(=O)N2CCC3(C2)C(=O)N(c2ccccc2)c2ccccc23)cc1 (stereo not drawn)	?	·	-18.1%	·
CN1c2cc(C(=O)Nc3ccc(N4CCOCC4)cc3)ccc2C(=O)N2CCCCC21 (stereo not drawn)	?	-6.4%	?	i
O=C(CC1CCCC1)N1CC2CC(C1)[C@H]1CCCC(=O)N1C2 (stereo partly drawn)	-7.2%	1.4%	-7.3%	i
CN(c1cc(=O)c2ccnc(-c3cccc(CO)c3)c2o1)C1CCOCC1	-8.9%[172 µM]	0.7%[70.6 µM]	25.1µM*	i
Cn1cc(C(O)c2nc(Nc3ccc(OC(F)(F)F)cc3)n[nH]2)cn1 (stereo not drawn)	112µM*	0.7%[70.6 µM]	?	i
CN(C)CCNC(=O)C1CCc2sc(C(=O)N3CCOCC3)cc2C1 (stereo not drawn)	0.3%	-2.5%	3.6%	i
COc1cc(OC)cc(C(=O)N2CCC(Cc3nc(-c4ccccc4)no3)CC2)c1	?	?	?	i
N#Cc1cccc(OCc2nc3c(n2Cc2ccccc2)C(=O)N(Cc2ccccc2F)CCN3)c1	?	-21.4%	28.2µM*	i
CCN1C(=O)C2CC3(CCN(Cc4ccc5cc[nH]c5c4)CC3)CN2C1=O (stereo not drawn)	?	-1.4%	-4.0%	i
O=C1N2CCCC2CN1C1CCN(Cc2ccc(OC(F)(F)F)cc2)CC1 (stereo not drawn)	39.8µM*	?	?	i
CN1CCC(O)(CCn2cnc(-c3ccccc3)c2-c2ccsc2)CC1	?	-10.6%	?	i
Cc1ccc(Nc2ccnc(N3CCC(C(=O)NC4CCCC4)CC3)n2)cc1	44.7µM*	·	35.5µM*	·
Cc1cc(C)n(CCC(=O)N2c3ccccc3CC2c2noc(C3CCOCC3)n2)n1 (stereo not drawn)	?	-29.3%	?	25.1µM*
CCN(C(=O)Cn1ccn2nc3c(c2c1=O)CCCCC3)c1cccc(C)c1	?	22.7%	?	i
CCn1nccc1C(=O)NCCn1ccn2nc(-c3ccc(C)c(C)c3)cc2c1=O	25.1µM*	-2.0%	-28.6%	3.98µM*
COc1ccc2[nH]c3c(c2c1)CCNC31CCN(C(=O)c2cccs2)CC1	8.91µM*	-21.0%	?	i
COc1ccc(Nc2ccnc(N3CCN(C(=O)Nc4ccc(Cl)cc4)CC3)n2)cc1	?	·	-22.5%	·
SMILES	HEK cytotox	hNpr1 antagonist	NIH3T3 tox	FLuc inh
O=S(=O)(c1ccc(F)c(F)c1)N1CCC(C2CCNC2)CC1 (stereo not drawn)	?	-2.5%	-12.6%	i
C[S+](=O)([O-])c1ccc(-c2cc3c(cn2)CN(Cc2ccccc2)CCN3)cc1	?	-3.4%[70.6 µM]	?	?
Cc1ccccc1-c1nccc2c(=O)cc(N3CCOCC3)oc12	?	3.6%[70.6 µM]	35.5µM*	i
CC(C)(C)OC(=O)NCCCC(=O)N1CCC(n2c(=O)[nH]c3ccccc32)CC1	?	20µM*	-29.9%	i
COc1ccc(-c2cc(-c3cnc4[nH]ccc4c3)cn3cncc23)cc1	?	-19.0%[70.6 µM]	79.4µM*	?
COc1cccc(-c2nnnn2[C@H]2CO[C@H]3[C@@H]2OC[C@@H]3NC(=O)c2ccccc2C(=O)O)c1	-0.5%	4.1%	-7.2%	i
CN1C(=O)C(CC(=O)N2CCCOCC2)(Cc2ccccc2)c2ccccc21 (stereo not drawn)	-25.0%	-2.2%	-24.9%	i
O[C@@H]1C[C@@H](c2nc(-c3ccncc3)no2)N(Cc2ccc(F)cc2)C1	-5.5%[172 µM]	-2.8%[70.6 µM]	-21.6%[174 µM]	i
O=C(Cc1cccc(Cl)c1)N1CCC(n2cc(-c3nc(C4CC4)no3)nn2)C1 (stereo not drawn)	-19.0%	-5.4%	-39.0%	i
Cc1ccc(CN2CC(Oc3ccccc3C(=O)NC3CC3)C2)cc1	?	-1.7%	?	i
Cc1c(CN2CC(Oc3ccccc3C(=O)NCc3ccccc3)C2)cnn1C	?	-12.0%	-7.7%	i
Cc1ccsc1-c1nc(C2CC(=O)N(C3CCCCC3)C2)no1 (stereo not drawn)	79.4µM*	-1.8%	-25.4%	i
COc1ccc(NC(=O)c2cc3n(n2)CC(c2ccc(Cl)cc2)OC3)cc1Cl (stereo not drawn)	?	?	?	i
COc1cccc(CNC(=O)N(C)C2CCc3nnc(C)n3CC2)c1 (stereo not drawn)	0.7%	2.8%	-13.5%	i
O=C(c1ccc(Cl)cc1)N1CCc2sc(C(=O)N3CCOCC3)cc2C1	?	0.2%	?	i
CC(=O)c1cccc(NC(=O)O[C@@H]2CO[C@H]3[C@@H]2OC[C@@H]3Nc2nccc(-c3cccc(F)c3)n2)c1	35.5µM*	?	?	?
Cc1ccc2nc([C@H]3CCN(Cc4ccc(S(C)(=O)=O)cc4)C3)[nH]c2c1	79.4µM*	-17.4%[70.6 µM]	-25.7%[174 µM]	i
Nc1ncccc1CN1CCCC12CCN(c1ccc(C(F)(F)F)cn1)CC2	?	-25.4%	?	i
c1ccc(Oc2ccc(Nc3cnc4ccc(N5CCOCC5)nn34)cc2)cc1	?	?	44.7µM*	i
Cn1ncc(N2CCC(NC(=O)Cc3ccc(F)cc3)CC2)cc1=O	-3.1%	4.7%	i	i
CCOc1ccc(CN2CCN(C/C=C/c3ccccc3OC)CC2CCO)cc1 (stereo not drawn)	20µM*	-13.6%	?	i
C#CCNC(=O)c1nc(-c2ccccc2)c2ccccn12	?	1.0%[70.6 µM]	?	i
CCCNc1cc(N2CCC(CCC(=O)NCC3CC3)CC2)ncn1	i	-10.0%	-25.3%	i
CC(=O)N1CCCC1C(=O)Nc1ccc(-c2nc3ccccc3o2)cc1 (stereo not drawn)	?	0.5%	-7.6%	15.8µM*
COc1ccc(C(=O)NCCc2noc(-c3ccncc3)n2)cc1	2.7%	-3.2%	-9.6%	i
CN1c2cc(C(=O)Nc3cccc(OC(F)(F)F)c3)ccc2C(=O)N2CCCC21 (stereo not drawn)	?	-4.6%	35.5µM*	i
CN1C(=O)[C@@H]2C[C@@H](CN2C2CCC2)Oc2ccccc21	89.1µM*	-15.7%[70.6 µM]	50.1µM*	i
